Rtt109 HAT inh: C. albicans Rtt109 histone acetyltransferase inhibition; Q5AAJ8; AID 540336; inhibition, % at 34.9 µM; purified Rtt109/Vps75, ThioGlo CoA-SH fluorescence, 4 h; 330,000 tested, 0.16% active;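 active = inhibition of at least 50% in every replicate; inconclusive = best replicate reaches 50% inhibition but some replicates fall short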
Target sequence (Q5AAJ8 whole entry, looked up): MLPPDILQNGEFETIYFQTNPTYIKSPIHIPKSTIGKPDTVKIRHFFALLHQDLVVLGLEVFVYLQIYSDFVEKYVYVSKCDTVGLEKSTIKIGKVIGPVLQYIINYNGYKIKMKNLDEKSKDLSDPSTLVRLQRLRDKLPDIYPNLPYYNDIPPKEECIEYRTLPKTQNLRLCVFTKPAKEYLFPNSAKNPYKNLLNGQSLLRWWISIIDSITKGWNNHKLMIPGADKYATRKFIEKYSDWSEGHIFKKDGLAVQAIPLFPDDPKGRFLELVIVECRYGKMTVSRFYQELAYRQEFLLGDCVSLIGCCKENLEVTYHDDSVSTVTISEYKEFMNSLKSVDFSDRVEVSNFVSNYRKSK
TLR4 MyD88 comp: blocks binding of human TLR4 to MyD88; inhibition, % at 8.4 µM; 200,000 tested, 0.18% active; HeLa CL3-4 TLR4/MyD88 BLA complementation, FRET ratio; O00206+Q99836; in the data active = inhibition above about 25%
NOD2-RIPK2 inh: inhibitors of human NOD2-RIPK2 interaction | inhibition, % at 4.98 µM | 360,000 tested, 0.38% active | O43353 | AID 624267 | CHO BLA complementation NOD2-RIPK2, CCF4 ratio; in the data active = inhibition above about 21%
LANA-H2B inh: blocks KSHV LANA binding to histone H2A/H2B; AID 2629; Q9QR71; inhibition, % (concentration not given with the values); 320,000 tested, 0.6% active; cell-free LANA-H2A/H2B peptide, fluorescence polarization; in the data active = inhibition mostly above about 10%, no sharp cut-off; inactive = mostly below about 6.7%
TLR9-MyD88 block: blocks human TLR9 binding to MyD88; 340,000 tested, 0.21% active; AID 504734; inhibition, % at 4.98 µM; Q9NR96+Q99836; CHO BLA complementation TLR9-MyD88, CCF4 FRET ratio;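 active = inhibition above the mean over all tested compounds plus 3 SD, cut at about 21% in these data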
HTR2A ag: agonists of mouse serotonin 5-HT2A receptor (HTR2A); P35363; CHO-K1 mHTR2A beta-arrestin complementation, luminescence; percent of 30 µM serotonin response; activation, % at 7.6 µM; 360,000 tested, 0.66% active;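 active = activation above a run cutoff, the mean activation of all tested compounds plus 3 SD, cut at about 14% in these data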
Numbers stand for hits; – = inactive; ? = inconclusive; · = not tested or not shown; + = active, no number; ! = a repeat was not active. Hits are enriched below; roughly 1.8% of the tested compounds scored in any of these assays.

SMILES	Rtt109 HAT inh	TLR4 MyD88 comp	NOD2-RIPK2 inh	LANA-H2B inh	TLR9-MyD88 block	HTR2A ag
O=C(CCc1ccccc1)NC1CCSC1=O (stereo unspecified)	·	–	–	–	–	–
CCN(CC)S(=O)(=O)c1ccc(C)c(NC(=O)COC(=O)CCC(=O)c2cccs2)c1	–	·	–	–	–	–
CCCCCNC(=O)c1[nH]c(C(F)(F)F)nc1-c1ccccc1	·	·	–	·	·	–
C[C@]12CC[C@@H]3c4ccc(O)cc4[C@@H](O)C[C@H]3[C@@H]1CC[C@@H]2O	–	–	·	26	·	·
CCN(CCn1cccn1)C(=O)c1cc(COc2ccccc2SC)on1	–	·	–	–	–	–
Cc1ccc(OCC(O)CN2CCN(c3ccccc3)CC2)cc1 (stereo unspecified)	–	–	–	–	–	–
COc1ccc(Nc2nc3cc(C)ccc3cc2C#N)c(OC)c1	–	–	–	–	–	–
COc1cc(C=Cc2nnc3c4ccccc4cnn23)cc(OC)c1OC	·	·	–	·	–	–
COc1ccc(OC)c(-n2c(-c3cnccn3)n[nH]c2=S)c1	–	–	–	–	–	–
CC[C@@]1(C(=O)OC)N[C@H](CN(C)C(=O)Nc2ccc(OC)cc2)[C@@H]2C(=O)N(Cc3ccccc3)C(=O)[C@@H]21	–	·	–	+	–	–
O=C(NCC(=O)N(c1ccccc1)C(C(=O)NC1CCCC1)c1cccnc1)c1ccco1 (stereo unspecified)	–	–	–	–	–	–
O=C(c1cc(C2CC2)on1)N1CCCC(N2CCN(c3ccc(F)cc3)CC2)C1 (stereo unspecified)	–	·	–	13	–	–
CN(CC(=O)Nc1ccc(Cl)cc1)C(=O)c1cccc(S(=O)(=O)N2CCN(Cc3ccccc3)CC2)c1	–	·	–	–	–	–
O=C(Nc1ccc(OC(F)F)cc1)c1ccccn1	–	–	–	–	–	–
Cc1c(C(=O)O)sc2nc3n(c(=O)c12)CCC(C)CC3 (stereo unspecified)	–	–	–	20.1	–	–
COc1cc(C)nc(-c2csc(C)n2)n1	–	·	–	20.3	–	–
CCc1nc2c(OCc3cc(Cl)cc(Cl)c3)cccn2c1N(C)C(=O)CC(C)C	·	·	–	·	·	–
COc1ccc(Nc2nc3ccccc3c(=O)[nH]2)cc1	–	·	–	21	–	–
Cc1ccc(NN2C(=O)C=CC2=O)cc1	–	–	–	·	–	–
Cc1nn(C)c(C(=O)Nc2ccc(S(=O)(=O)NC34CC5CC(CC(C5)C3)C4)cc2)c1Br	–	–	–	57	–	–
C/C(=N\NC(=O)COc1ccc([N+](=O)[O-])cc1)c1ccco1	–	·	–	–	–	–
C[C@H](NC(=O)C1CC(=O)N(c2ccc3c(c2)OCCO3)C1)C(=O)N1CCCCC1 (stereo partly specified)	–	·	–	16	–	–
Cc1ccc(NC(=O)Nc2ccc(F)cc2F)c(OC(F)F)c1	–	–	–	102	–	–
CCOC(=O)c1cnc2ccccc2c1NCCO	–	–	–	16	–	–
O=C(Nc1ccccc1Oc1ccsc1C(=O)O)c1ccccc1F	–	·	–	97.9	–	–
SMILES	Rtt109 HAT inh	TLR4 MyD88 comp	NOD2-RIPK2 inh	LANA-H2B inh	TLR9-MyD88 block	HTR2A ag
CC(=O)Nc1ccc(S(=O)(=O)NCCC(=O)NCc2ccco2)cc1	·	·	–	·	–	–
O=S(=O)(N/N=C1/CCCc2ccccc21)c1ccc(Br)cc1	–	–	–	–	–	–
O=C(c1ccsc1)N1CCCC(N2CCN(c3cccc(C(F)(F)F)c3)CC2)C1 (stereo unspecified)	–	·	–	–	–	–
COc1ccc(NC2CCCN(C(=O)COc3ccc(C(C)=O)cc3)C2)cc1 (stereo unspecified)	·	·	–	·	–	–
CCC(/C=C1\Sc2ccc(OC)cc2N1CCO)=C\c1sc2ccc(OC)cc2[n+]1CCO	114	–	–	–	–	–
Cc1ccc(Cl)c2sc(N3CCN(C(=O)c4ccco4)CC3)nc12	–	·	–	–	–	–
CCC(C)NCCOc1ccc(C(C)(C)c2ccccc2)cc1 (stereo unspecified)	–	–	–	14	–	–
CC(C)NC(=O)C1C(c2ccc(C(F)(F)F)cc2)=Nc2ccccc2N1C(=O)c1cccc(C(F)(F)F)c1 (stereo unspecified)	·	·	–	·	·	–
CC(=O)c1cccc(-c2ccnc3c2CC(C(=O)Nc2cccc(Oc4ccccc4)c2)O3)c1 (stereo unspecified)	·	·	–	·	·	–
Cc1ccc(S(=O)(=O)N2CCOCC2)cc1C(=O)N1C(=O)c2cccc(N)c2C1=O	–	–	–	–	–	–
Cc1ccc(CN2CCN(CC(=O)NCc3ccccc3)CC2)cc1	53	·	–	–	–	–
O=C(Nc1c(-c2ccc(Cl)cc2)[nH][nH]c1=O)c1ccccn1	·	·	–	·	·	–
Cc1cc(C)nc(Nc2n[nH]c(-c3ccccc3Br)n2)n1	–	–	–	18	–	–
COc1ccc(S(=O)(=O)N(C)C)cc1NC(=O)Cc1ccc(S(=O)(=O)N2CCOCC2)s1	51	·	–	·	–	–
O=c1cc(-c2ccccc2Cl)oc2cc(O)cc(O)c12	–	–	–	–	–	–
Cc1cccc(N2CCN(C(=O)Cc3ccccc3[N+](=O)[O-])CC2)c1C	–	·	–	21	–	–
COc1ccccc1C(CNC(=O)c1cccc(S(=O)(=O)Nc2ccc(F)cc2)c1)N1CCCC1 (stereo unspecified)	–	·	–	·	–	–
Cc1ccc(OCC(=O)N(C)Cc2ccccc2)c([N+](=O)[O-])n1	–	–	–	16.6	–	–
Cc1ccccc1S(=O)(=O)N1[C@@H](c2ccc(Cl)cc2)C(C(=O)O)=CC[C@H]1c1ccc(Cl)cc1	–	·	–	60	–	–
COc1ccc(CNC(=O)[C@@H](NC(=O)C2CCN(S(=O)(=O)c3ccc(C)cc3)CC2)C(C)C)cc1OC	–	·	–	11.9	–	–
CC1CCN(c2nc(CN3CCCCC3)nc3scc(-c4ccccc4)c23)CC1	61	–	–	–	–	–
Cc1ccc(C2=NNC(=O)C(c3c[nH]c4ccccc34)C2)cc1 (stereo unspecified)	–	–	–	–	–	–
Cc1cccc(N2C(=O)C(Cl)=C(N3CCOCC3)C2=O)c1	113	·	–	–	–	–
Cc1cccc(NC(=O)CCN2C(=O)c3ccccc3C2=O)c1	59.0	·	–	–	–	–
CCCCCNC(=O)C1C(=O)Nc2ccccc2C(=O)N1c1ccc(OC)cc1 (stereo unspecified)	·	·	–	·	·	–
CC(C)C(c1nnnn1Cc1ccc(F)cc1)N1CCC(C(N)=O)CC1 (stereo unspecified)	–	–	–	39	–	–
COc1ccc(N=Nc2nc3cc(Br)c(Br)cc3n2C)c(OC)c1	–	–	–	102	–	–
CCCCS(=O)(=O)c1sc2nc(C)cc(C)c2c1N	54.9	–	–	–	–	–
